Compound activity as filed in PubChem BioAssay.
MCF10A rereplic = induces DNA re-replication in MCF 10a normal breast cells; MCF 10A DNA re-replication, Hoechst nuclear intensity, 48 h; Potency, µM (top dose mostly 46.1 µM), inactives show at the highest dose activity, positive = re-replication, most hits filed as activators; hit rate 2.9% among 350,000; AID 624296; note: % of control where 0% means no effect; nearly all actives have a fitted effect of over 50% in size
HT1080-NT tox = kills 2HG-producing HT-1080-NT fibrosarcoma cells; HT-1080-NT fibrosarcoma viability, CellTiter-Glo ATP luminescence, 48 h; Potency, µM (highest dose often 46.1 µM), inactives show at the highest dose activity, negative = less viability, hits mostly cytotoxic; hit rate 1.6% among 360,000; AID 686970;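 note: NT is the 2HG producing partner of a matched IDH1 knockdown line; 0% = DMSO-treated cells and -100% = media-only wells without cells; nearly all actives have a fitted effect of over 55% in size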
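Read-out is CellTiter-Glo luminescence after 10 minutes at room temperature, following 48 hours' compound treatment of HT-1080-NT cells (750 cells/well, RPMI, 5% FBS, 37 degrees C).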
SW480 rerep = inducers of DNA re-replication in SW480 colon cancer cells; Potency, µM (highest dose often 46.1 µM), for the others: at the highest dose re-replication activation, actives largely listed as activators; hit rate 1.8% among 340,000; AID 624297; SW480 DNA re-replication, Hoechst DNA content imaging, 48 h; note: % of control where 0% means no effect; nearly all actives have a fitted effect of over 55% in size
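Treated cells incubate 48 hr (37 C, 5% CO2), are stained 40 min with Hoechst, and nuclear fluorescence is enumerated; a rise in nuclei with high DNA signal marks re-replication.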
KB-V1 cytotox = KB-V1 MDR subline cytotoxicity; Potency, µM (doses to about 46.1 µM), actives largely listed as cytotoxic; KB-V1 MDR cells viability, CellTiter-Glo, 72 h; hit rate 3.4% among 400,000; note: % is set by controls: 0 for no effect and ±100 for the full control effect; nearly all actives have a fitted effect of over 60% in size
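KB-V1, DMEM (no phenol red) + 10% FBS; cpd pin-transferred, titration series; 72 h, 37 degrees C; CellTiter-Glo, luminescence. Data normalized, curve-fit.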
HT1080 IDH1KD tx = HT-1080 IDH1 knockdown cell toxicity (counter line). HT-1080 IDH1 knockdown viability, ATP luminescence, 48 h. Potency, µM (highest dose often 46.1 µM), for the others: at the top dose activity, negative = toxicity, actives largely listed as cytotoxic. hit rate 2% among 360,000;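 note: 0% = DMSO wells and -100% = cell-free medium wells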
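In this qHTS, HT-1080 cells depleted of IDH1 are exposed for 48 h at 37 °C to compound titrations. Toxicity is scored from CellTiter-Glo luminescence, with DMSO as full viability and medium alone as none.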
KB-3-1 tox = KB-3-1 parental cell cytotoxicity. Potency, µM (titrated, usually from 46.1 µM), hits mostly cytotoxic. AID 1347075. KB-3-1 viability, CellTiter-Glo ATP luminescence, 72 h. hit rate 1.4% among 400,000; note: % is set by controls: 0 for no effect and ±100 for the full control effect; nearly all actives have a fitted effect of over 60% in size
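Cells are dispensed, compounds pinned in, plates held at 37 °C for 72 h, then CellTiter-Glo is added and luminescence read after 10 minutes. Cell line: parental KB-3-1 in phenol-red-free DMEM, 10% FBS.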
* = called active by the depositor; i = inactive; ? = inconclusive; · = no result given; [ ] = another dose, or the depositor's remark. Hits are enriched below; roughly 8% of the tested compounds scored in any of these assays. Calls come from the whole dose curve; as a rule, active = well fitted curve in the direction sought with a large enough effect; inconclusive = small, poorly fitted or top-dose-only effect, or another doubt; inactive = no such curve, though single readings can be large; an effect the other way counts as inactive or inconclusive. Potency is the fitted concentration of half-maximal effect.

SMILES | MCF10A rereplic | HT1080-NT tox | SW480 rerep | KB-V1 cytotox | HT1080 IDH1KD tx | KB-3-1 tox
Cn1c(=O)[nH]c2cc(-c3noc(-c4cccc(Cl)c4)n3)ccc21 | · | · | · | i | · | i
CC(C)(C)c1ccc(OCCn2cc(C(=O)c3ccco3)c3ccccc32)cc1 | · | · | · | i | · | i
Cc1n[nH]c(=S)n1/N=C/c1ccc(OCc2ccc(Cl)cc2)cc1 | 11.6% | -1.4% | -10.4% | ? | -0.9% | i
CCC(C(=O)NCCN1CCOCC1)n1nc(C)n2c(cc3sccc32)c1=O (stereo not given) | 2.0% | -0.5% | 0.9% | i | 4.1% | i
O=C(C1CC(=O)N(c2ccc3c(c2)OCCO3)C1)N1CCN(S(=O)(=O)c2ccccc2F)CC1 (stereo not given) | -0.4% | 0.4% | -6.0% | ? | 4.3% | ?
O=C(Nc1cccc(Br)c1)c1ccc(Cl)c(S(=O)(=O)N2CCOCC2)c1 | 17.9% | 7.08µM* | 0.9% | 4.61µM* | 7.9%[9.24 µM] | ?
CCCCC(=O)OCc1cc(=O)n2nc(C3CCCCC3)sc2n1 | · | · | · | i | · | i
O=C(Nc1ccc(Cn2cccn2)cc1)c1ccc(COc2cccc(Br)c2)cc1 | ? | -15.4% | -1.1% | 9.2µM* | ? | 0.731µM*
CCOC(=O)c1ccc(NC(=O)COc2ccccc2OC)cc1 | -2.8% | 13.2% | -0.7% | i | 22.3% | i
CCc1ccc2oc(C(=O)N(Cc3cccc(Cl)c3)Cc3ccco3)c(C)c2c1 | · | · | · | i | · | i
CCC(=O)NC(c1ccc(C)cc1)c1ccc2cccnc2c1O (stereo not given) | ? | -29.7% | 0.82µM* | ? | ? | ?
Cc1ccc(C)c(CN2C(=O)c3ccccc3S(=O)c3ccc(C(=O)N(C)Cc4ccccc4)cc32)c1 (stereo not given) | · | · | · | i | · | i
Nc1nc(N)c2cc(Sc3ccc4ccccc4c3)ccc2n1 | 16.4µM* | 8.2µM* | ? | i | 5.8µM* | 20.6µM*
COC(=O)CC1COc2ccccc2N1S(=O)(=O)c1ccc(OC)cc1 (stereo not given) | 14.6µM* | ? | ? | ? | 10.3µM* | 18.4µM*
CCOC(=O)C1=C(C)NC2=C(C(=O)CCC2)C1c1cn(Cc2ccc(Cl)cc2Cl)nc1-c1ccccc1 (stereo not given) | ? | ? | 2.82µM* | ? | ? | 16.4µM*
OCCNc1c2ccccc2nc2c(F)c(F)c(F)c(F)c12 | ? | ? | 13µM* | ? | 4.61µM* | i
COc1ccc(N2CCN(C(=O)c3ccc(S(=O)(=O)N4CCOCC4)cc3)CC2)cc1 | 3.9% | 5.2% | -1.5% | 16.4µM* | -4.2% | i
COc1cc2c(c(OC)c1OC)-c1ccc(NC(=O)c3ccc(F)cc3)c(=O)cc1[C@@H](NC(C)=O)CC2 | 3.26µM* | ? | ? | i | ? | ?
CCOc1ccc(NC(=O)CN2C(=O)NC(C)(c3ccc(OC(F)F)cc3)C2=O)cc1 (stereo not given) | 16.6% | ? | ? | i | 18.4µM* | ?
COc1cc(-c2c(CCO)sc3ccccc23)cc(OC)c1OC | · | ? | · | 20.6µM* | ? | ?
COc1c(C)cc(S(=O)(=O)N2CCCC2)c(C)c1C | 3.7% | 2.1% | -7.8% | 23.1µM* | -1.8% | i
CCCOc1ccc(/C(O)=C2\C(=O)C(=O)N(c3ccccn3)C2c2ccccc2F)cc1C (stereo not given) | ? | ? | 21.5% | 18.4µM* | ? | i
Cc1ccc(S(=O)(=O)N2C[C@@H](C)[C@]3(C2)[C@H](O)[C@H](OC(=O)NCc2ccco2)C[C@H]2C(=O)N(c4ccccc4)C(=O)[C@H]23)cc1 | · | 0.9% | · | i | 2.3% | i
COc1cccc(COC(=O)c2ccc(-c3nnn(Cc4ccccc4)n3)cc2)c1 | · | · | · | i | · | i
Cc1ccc(S(=O)(=O)N2CCN(c3nc(-n4cncn4)nc4ccccc34)CC2)cc1 | · | 1.8% | · | · | 9.8% | ·
Cc1cccc(C(=O)Nc2ccc(OCc3cc(=O)n4ccc(C)cc4n3)cc2)c1 | · | · | · | i | · | i
